What all share (test): NCI-60 one-dose screen, 48 h (100 = growth as untreated, 0 = no growth, -100 = all killed)
Assay [1] concerns SK-MEL-2 melanoma. The settings on record: 10 µM unless noted.
The subject of assay [2] is EKVX NSCLC. As to conditions: 10 µM unless noted.
Assay [3] relates to SN12C renal. As to conditions: 10 µM unless noted.
Assay [4] relates to UO-31 renal. As to conditions: 10 µM unless noted.
Assay [5] deals with TK-10 renal. As to conditions: 10 µM unless noted.
Assay [6] concerns ACHN renal. The settings on record: 10 µM unless noted.
Assay [7] concerns CAKI-1 renal. The settings on record: 10 µM unless noted.
In assay [8] the test system is A498 renal. As to conditions: 10 µM unless noted.
In assay [9] the test system is CCRF-CEM leukemia. The settings on record: 10 µM unless noted.
For assay [10], the system named is MOLT-4 leukemia. The settings on record: 10 µM unless noted.
Assay [11] has as its system SR leukemia. The settings on record: 10 µM unless noted.
In assay [12] the test system is RPMI-8226 leukemia. As to conditions: 10 µM unless noted.
Assay [13] concerns OVCAR-8 ovarian. The settings on record: 10 µM unless noted.
Assay [14] concerns OVCAR-5 ovarian. The settings on record: 10 µM unless noted.
Assay [15] relates to SK-OV-3 ovarian. The settings on record: 10 µM unless noted.
For assay [16], the system named is IGROV1 ovarian. As to conditions: 10 µM unless noted.
The test system of assay [17] is OVCAR-3 ovarian. As to conditions: 10 µM unless noted.
Assay [18] relates to HS 578T breast. As to conditions: 10 µM.
The subject of assay [19] is NCI/ADR-RES ovarian. As to conditions: 10 µM unless noted.
In assay [20] the test system is OVCAR-4 ovarian. The settings on record: 10 µM unless noted.

This is part of a sample that, as a whole, favours compounds with a hit. Of some 83,000 tested, about 20% had one in any assay.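 Single-dose data. Exposure time 48 hours. Values below 10 considered active.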 A number with no mark means an inactive call. Active and inactive are the calls of the source.

Take `CCN(CC)Cc1cc(Nc2ccnc3cc(Cl)ccc23)cc(-c2ccc(Cl)cc2)c1O`: the growth in assay [1] is 80.1%; in [2], 2.25% (active); in [3], 23.6%; in [4], -21.4% (active); in assay [5], 5.81% (active); in assay [6], 57.1%. Moreover, the growth in assay [7] is 54.8%; in assay [8], 48.9%; in [9], 45%; in assay [10], 24%; in assay [11] it was -22.7% (active); in assay [12], 6% (active). In addition, the growth in assay [13] is 9.58% (active); in assay [14] it was 54.2%; in assay [15] it was 48.1%; in assay [16], -6.07% (active); in assay [17] it was -44.1% (active); in assay [18], -33.5% (active). The growth in [19] was 19.9%.
As for `COc1ccc(-c2nn(-c3cccc(Cl)c3)cc2/C=C2\C(=N)N(c3ccccc3)N=C2N)cc1`, the growth in assay [1] was 69.5%; in assay [2], 48.8%; in [3], 45.9%; in [4], 6.27% (active); in assay [5], 80.7%; in [6] it was 20.7%. Further, the growth is -27.6% (active) in [7]; 75.3% in [8]; 12.3% in assay [9]; 6.35% (active) in assay [10]; 17.9% in assay [11]; 47.3% in assay [12]. Also, the growth in assay [13] is 42.3%; in assay [14], 39.8%; in assay [20], 71.6%; in assay [15], 91.3%; in assay [17] it was 38.8%; in [18] it was 82.1%. Moreover, in [19], the growth was 34.7%.
Regarding `CCN(CC)CCCNc1cccc2c(C)cc(OC)nc12`, the growth was 97.4% in assay [1]; 114% in assay [2]; 88.4% in assay [3]; 56.9% in assay [4]; 96.3% in assay [5]; 91.6% in assay [6]. Besides, the growth was 96.8% in assay [7]; 70.3% in assay [8]; 102% in [9]; 78.7% in assay [10]; 78.3% in assay [11]; 92.3% in assay [12]. For the same molecule, the growth in [13] is 97.9%; in [14], 95.5%; in assay [15], 106%; in [16] it was 89.5%; in assay [17] it was 99.9%; in [18], 96.4%. Further, in assay [19], the growth is 95.9%.
For `Cc1nn(-c2ccc(Cl)cc2)c(=O)n1CCN1CCOCC1`, the growth in assay [1] was 61.1%; in [2], 75.5%; in assay [3] it was 89.6%; in [4], 66%; in assay [5], 64.4%; in assay [6], 38.7%. Moreover, the growth is 72.4% in assay [7]; 105% in [8]; 63.2% in [9]; 90.9% in [10]; 95.3% in assay [11]; 83.1% in assay [12]. Besides, the growth in assay [13] was 116%; in [14] it was 92.4%; in [20] it was 93.4%; in assay [15], 42.8%; in assay [17] it was 79.2%; in assay [19], 75.9%.
Turning to `Nc1nc(N)c2cc(CNc3ccc(Cl)c(Cl)c3)ccc2n1`, the growth is 42% in assay [1]; 31.4% in assay [2]; 27.4% in [3]; 0.0737% (active) in assay [4]; 31.5% in assay [5]; 22.5% in [6]. Further, the growth in [7] was 14.8%; in [8], 43.1%; in [9] it was 2.81% (active); in assay [10], -44.2% (active); in [11] it was -55.1% (active); in assay [12], -31.5% (active). The growth was -1.81% (active) in assay [13]; 48.4% in [14]; 49.8% in assay [20]; 15.9% in assay [16]; 12.1% in assay [17]; 28.8% in [18]. For the same molecule, in assay [19], the growth is 28.3%.
Regarding `CCOC(C)(c1ccc(Cl)cc1)C1CCNCC1` (stereo not drawn), the growth in assay [1] is 106%; in [2], 72.9%; in assay [3] it was 100%; in [4], 80.6%; in assay [5], 96.1%; in assay [6] it was 98.4%. In addition, the growth in [7] was 100%; in assay [8] it was 86.1%; in assay [9], 109%; in assay [10], 81.7%; in assay [11] it was 88.1%; in assay [12], 114%. Moreover, the growth in [13] was 100%; in [14], 102%; in assay [15], 96.1%; in assay [16], 115%; in assay [17], 110%; in assay [18], 92.7%. Further, the growth in assay [19] was 92.5%.
For `CCCCCCCCCCCCCCCCS(=O)(=O)Nc1cc(C(=O)NN)cc(C(=O)NN)c1`, the growth in assay [1] is 114%; in assay [2], 47.1%; in assay [3] it was 72.9%; in assay [4], 65%; in assay [5] it was 68.6%; in [6], 77.1%. Besides, the growth was 49% in assay [7]; 90.4% in assay [8]; 34.3% in assay [9]; 21.5% in assay [10]; 56.9% in assay [11]; 68% in assay [12]. The growth in assay [13] is 77.5%; in assay [14], 68.3%; in assay [20], 48.1%; in assay [15] it was 69.8%; in assay [17], 47.2%; in assay [18], 81.2%. For the same molecule, the growth in assay [19] was 102%.
Take `C/C(=C\C(=N\N=C(N)N)c1ccc(Cl)cc1)c1ccc(Cl)cc1`: the growth in [1] was -86.4% (active); in assay [2], -28.2% (active); in assay [3], -73.8% (active); in assay [4] it was -80.1% (active); in assay [5], -83.4% (active); in assay [6], -85.8% (active). Besides, the growth in assay [7] is -58.4% (active); in [8], -93.6% (active); in [9] it was -22.5% (active); in assay [10], -48% (active); in assay [11] it was -67.9% (active); in assay [12] it was -40.2% (active). Moreover, the growth was -80.9% (active) in assay [13]; -75.5% (active) in assay [14]; -22.4% (active) in assay [15]; -60.6% (active) in assay [16]; -87.7% (active) in assay [17]; -50.9% (active) in assay [18]. The growth in assay [19] was -69.6% (active).
For `Nc1ccc(C(OC(=O)c2cc3ccccc3c(Cc3c(O)c(C(=O)OC(c4ccc(N)cc4)(c4ccc(N)cc4)c4ccc(N)cc4)cc4ccccc34)c2O)(c2ccc(N)cc2)c2ccc(N)cc2)cc1`, the growth in assay [1] was -17.2% (active); in assay [2], -5.75% (active); in [3] it was -2.33% (active); in assay [4] it was 29%; in assay [5] it was 44.6%; in assay [6] it was 47.5%. Further, the growth in assay [7] is 11.3%; in [8], -3.31% (active); in assay [9], 21.6%; in [10] it was 21%; in assay [11], 13.1%; in assay [12] it was 2.08% (active). Also, the growth in assay [13] was 13.5%; in assay [14] it was 38.8%; in [15], 15.7%; in [16] it was 47.4%; in assay [17], -14.3% (active); in assay [18], -18.4% (active). The growth in assay [19] is 57.1%.
Regarding `Clc1ccccc1Nc1nnc(-c2ccncc2)s1`, the growth in assay [1] is 107%; in assay [2], 91.7%; in assay [3] it was 86%; in [4], 90.7%; in [5], 111%; in assay [6], 104%. Besides, the growth in assay [7] was 90.5%; in assay [8], 92.1%; in [9], 96%; in assay [10], 93.4%; in assay [12], 89.2%; in assay [13] it was 100%. Also, the growth is 107% in assay [14]; 94.5% in assay [20]; 105% in assay [15]; 101% in assay [16]; 110% in assay [17]; 94.9% in assay [18]. For the same molecule, the growth in assay [19] is 102%.
With `COc1ccc(/C=c2\c(=O)n(-c3ccccc3)c3nn4c(n23)=NNC42CCCCC2)cc1`, the growth in assay [1] is 108%; in assay [2], 91.8%; in assay [3] it was 98.5%; in assay [4], 63.2%; in assay [5], 159%; in assay [6], 90.5%. For the same molecule, the growth in assay [7] is 85.6%; in assay [8] it was 93.4%; in [9], 101%; in assay [10] it was 98.8%; in assay [11], 115%; in [12], 107%. For the same molecule, the growth in [13] is 95.1%; in [20], 106%; in assay [16], 88.5%; in [17] it was 95.9%; in assay [18] it was 104%; in [19], 99.4%.
With `COc1ccc2[nH]c(O)c(/C=c3/ccc4c(c3)N=C(c3ccc(C(F)(F)F)cc3)N=4)c2c1`, the growth in assay [1] is 104%; in assay [2] it was 82.4%; in [3], 79.9%; in assay [4] it was 91.3%; in assay [5], 131%; in assay [6] it was 78%. Besides, the growth was 55.6% in assay [7]; 71.7% in [8]; 23.2% in assay [9]; 48% in assay [10]; 62.6% in assay [11]; 77.1% in [12]. The growth is 87.1% in [13]; 80.5% in assay [20]; 112% in assay [15]; 55.2% in assay [16]; 77.5% in [17]; 72.8% in assay [18]. Also, in assay [19], the growth is 84.7%.
On to `OC(c1cc2cc(Cl)ccc2c2cc(C(F)(F)F)ccc12)C1CCCCN1` (stereo not drawn), for which the growth in assay [1] is -92% (active); in assay [2], -40.4% (active); in assay [3] it was -62.8% (active); in assay [4] it was -88.2% (active); in assay [5], -96.4% (active); in assay [6], -78.2% (active). The growth in assay [7] was -74.2% (active); in assay [8], 27.2%; in assay [9] it was -61.2% (active); in assay [10], -69.3% (active); in assay [11], -75.3% (active); in [12] it was -48% (active). For the same molecule, the growth was -74.6% (active) in assay [13]; -0.379% (active) in [15]; -67.4% (active) in [16]; -94.8% (active) in assay [17]; -52.6% (active) in [18]; -66.1% (active) in assay [19].
In the case of `O=C(/C=C/c1cc([N+](=O)[O-])ccc1Cl)c1ccccc1`, the growth is 107% in assay [1]; 84.6% in assay [2]; 80.8% in [3]; 70.8% in assay [4]; 112% in [5]; 91.2% in [6]. In addition, the growth was 73.2% in assay [7]; 86% in assay [8]; 68.7% in assay [9]; 78% in assay [10]; 20.9% in [12]; 96.3% in [13]. In addition, the growth in assay [14] is 96.1%; in assay [20], 97.2%; in [15], 95.4%; in [16] it was 70.5%; in assay [17], 102%; in [18] it was 98.6%. For the same molecule, in assay [19], the growth was 93.6%.

Source of the values: PubChem BioAssay (NCI).
